# From PubChem BioAssay (NCATS)
# “And” between values parts separate entries of the source, which are not always exact repeats. Identical values can stand only once. Records with an inconclusive call do not appear. A number with no mark means an inactive call. The source made the active and inactive calls. The call rests on the fitted dose curve; in most records, active means well fitted curve in the direction sought with a large enough effect; inconclusive means small, poorly fitted or top-dose-only effect, or another doubt; inactive means no such curve, though single readings can be large; an effect the other way counts as inactive or inconclusive.
# What was measured:
# [1] = molecular target: Cellular tumor antigen p53 (Homo sapiens) (UniProt P04637); assay: Primary qHTS for small molecule compounds that upregulate eGFP-tagged delta133p53alpha (in N-terminal) cells. (AID 2060322); details: NCI-H358 eGFP-delta133p53alpha fluorescence, 24 h; activation: hits give high values;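 further: 0% = DMSO vehicle and 100% = reference activator; nearly all actives have a fitted effect of over 75% in size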
# In short: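 NCI-H358 cells pre-induced 24 h with 10 ng/ml doxycycline to express N-terminal eGFP-delta133p53alpha, then dosed 24 h at 37C without doxycycline; fixed, Hoechst-stained, GFP intensity by laser scanning cytometry, normalized to DMSO (0%) and 57.5 uM 5-azacytidine (100%).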
# [2] = molecular target: Aldehyde dehydrogenase, mitochondrial (Homo sapiens) (UniProt P05091); assay: qHTS for Inhibitors of the Aldehyde Dehydrogenase Family (ALDH2) Primary screen (AID 2061308); details: ALDH2 enzyme inhibition qHTS, 1536-well; series mostly up to 56 µM; further: nearly all actives have a fitted effect of over 55% in size; further: potency means the concentration at half of the fitted maximal effect;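 on activity change, negative = inhibition: plate controls were vehicle for no effect and reference inhibitor for full effect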
# [3] = molecular target: Retinaldehyde dehydrogenase 3 (Homo sapiens) (UniProt P47895); assay: qHTS for Inhibitors of the Aldehyde Dehydrogenase Family (ALDH1A3) Confirmatory screens (AID 2061311); details: ALDH inhibition qHTS; series mostly up to 46 µM; further: nearly all actives have a fitted effect of over 60% in size; further: potency means the concentration at half of the fitted maximal effect
# [4] = molecular target: Retinaldehyde dehydrogenase 3 (Homo sapiens) (UniProt P47895); assay: qHTS for Inhibitors of the Aldehyde Dehydrogenase Family (ALDH1A3) Primary screen (AID 2061315); details: ALDH inhibition qHTS; series mostly up to 56 µM; further: potency means the concentration at half of the fitted maximal effect;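 on activity change, negative = inhibition: plate controls were DMSO vehicle for no effect and reference inhibitor for full effect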
# [5] = molecular target: Retinal dehydrogenase 2 (Homo sapiens) (UniProt O94788); assay: qHTS for Inhibitors of the Aldehyde Dehydrogenase Family (ALDH1A2) Confirmation screens (AID 2061314); details: ALDH1A2 enzyme inhibition qHTS confirmation; series mostly up to 45.9 µM; further: nearly all actives have a fitted effect of over 65% in size; further: potency means the concentration at half of the fitted maximal effect
# [6] = molecular target: Aldehyde dehydrogenase 1A1 (Homo sapiens) (UniProt P00352); assay: qHTS for Inhibitors of the Aldehyde Dehydrogenase Family (ALDH1A1) Confirmatory screens (AID 2061316); details: ALDH inhibition qHTS; series mostly up to 47.3 µM; further: nearly all actives have a fitted effect of over 65% in size; further: potency means the concentration at half of the fitted maximal effect; on activity change, negative = inhibition: on the % scale 0 is the no-effect control and ±100 the full control effect
# [7] = molecular target: Retinaldehyde dehydrogenase 3 (Homo sapiens) (UniProt P47895); assay: qHTS for Inhibitors of the Aldehyde Dehydrogenase Family (ALDH1A3) Validation screen (AID 2061312); details: ALDH1A3 enzyme inhibition qHTS validation, fluorescence; series mostly up to 84.7 µM; further: nearly all actives have a fitted effect of over 45% in size; further: potency means the concentration at half of the fitted maximal effect; on activity change, negative = inhibition: on the % scale 0 is the no-effect control and ±100 the full control effect
# Sequence of Cellular tumor antigen p53 (Homo sapiens) (P04637 whole entry, looked up): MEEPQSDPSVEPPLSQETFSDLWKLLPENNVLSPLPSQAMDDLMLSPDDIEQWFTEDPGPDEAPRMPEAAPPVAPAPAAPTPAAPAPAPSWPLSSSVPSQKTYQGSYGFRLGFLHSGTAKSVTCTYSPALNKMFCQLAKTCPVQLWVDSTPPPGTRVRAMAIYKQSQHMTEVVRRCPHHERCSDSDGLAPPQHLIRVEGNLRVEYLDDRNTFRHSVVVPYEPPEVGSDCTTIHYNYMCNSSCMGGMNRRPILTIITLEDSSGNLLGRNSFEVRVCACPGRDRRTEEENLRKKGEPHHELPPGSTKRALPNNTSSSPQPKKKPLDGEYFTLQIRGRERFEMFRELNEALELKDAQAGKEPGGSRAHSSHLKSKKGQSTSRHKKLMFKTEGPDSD
smiles,measurement,setting,value
O=C(O)c1ccnc2cc(-c3nc4ccccc4n3CCN3CCCCC3)sc12,activation,[1],-1.79%
same,Potency,[2],inactive
Fc1ccc(CN2CCC(Nc3ccc(C(F)(F)F)nn3)CC2)cc1F,activation,[1],-6.21%
same,Potency,[2],inactive
COc1cc2nc(N3CCN(C)CC3)nc(NC3CCN(Cc4ccccc4)CC3)c2cc1OC,activation,[1],2.33%
same,Potency,[2],inactive
C/C=C1/CC2C(=O)Nc3cc(O)c(OC)cc3C(=O)N2C1 (configuration not stated),activation,[1],-3.57%
same,Potency,[2],inactive
C=CCC1=C[C@]2(OC)[C@H](C)[C@@H](c3ccc(O)c(OC)c3)O[C@]2(OC)CC1=O,activation,[1],-15.2%
same,Potency,[2],inactive
CC(CCc1ccc(O)cc1)O[C@@H]1O[C@H](CO[C@@H]2OC(CO)[C@H](O)[C@H]2O)[C@@H](O)[C@H](O)[C@H]1O (some centres not stated),activation,[1],-13.7%
same,Potency,[2],inactive
O=C(c1ccc(C#Cc2cccc(F)c2)cn1)N1CC2CC2C1 (configuration not stated),activation,[1],-1%
same,Potency,[2],inactive
COc1cc(/C=C/C(=O)O[C@H]2[C@@H]3C=CO[C@@H](O[C@@H]4O[C@H](CO)[C@@H](O)[C@H](O)[C@H]4O)[C@@H]3[C@@]3(CO)O[C@@H]23)ccc1O,activation,[1],-2.29%
same,Potency,[2],inactive
CC1(C)CC[C@]2(CO[C@@H]3O[C@H](CO)[C@@H](O)[C@H](O)[C@H]3O)[C@@H](O)C[C@]3(C)C(=CCC4[C@@]5(C)CC[C@H](O[C@@H]6O[C@H](CO[C@@H]7O[C@H](CO[C@@H]8OC[C@@H](O)[C@H](O)[C@H]8O)[C@@H](O)[C@H](O)[C@H]7O)[C@@H](O)[C@H](O)[C@H]6O)C(C)(C)C5CC[C@]43C)[C@@H]2C1 (some centres not stated),activation,[1],-2.68%
same,Potency,[2],inactive
C[C@@H]1O[C@@H](O[C@H]2[C@H](O[C@H]3[C@H](O[C@H]4CC[C@@]5(C)C(CC[C@]6(C)C5CC=C5[C@@H]7CC(C)(C(=O)O)C[C@@H](O)[C@]7(C)CC[C@]56C)[C@@]4(C)CO)O[C@H](C(=O)O)[C@@H](O)[C@@H]3O)O[C@H](CO)[C@H](O)[C@@H]2O)[C@H](O)[C@H](O)[C@H]1O (some centres not stated),activation,[1],-0.893%
same,Potency,[2],inactive
CC1(C)OC(=O)CC(O)C2(C)C1CC(=O)C1(C)C2C(O)CC2(C)C(c3ccoc3)OC(=O)C3OC321 (configuration not stated),activation,[1],-23.7%
same,Potency,[2],inactive
C=C1CC[C@@H]2[C@](C)(CO[C@@H]3O[C@H](CO)[C@@H](O)[C@H](O)[C@H]3O)CCC[C@@]2(C)[C@@H]1CCC1=CCOC1=O,activation,[1],10.7%
same,Potency,[2],inactive
O=C(/C=C/c1ccc(O)c(O)c1)O[C@H]1[C@@H]2C=CO[C@@H](O[C@@H]3O[C@H](CO)[C@@H](O)[C@H](O)[C@H]3O)[C@@H]2[C@@]2(CO)O[C@@H]12,activation,[1],22.3%
same,Potency,[2],inactive
CC(C/C=C/C(C)(C)O)C1CCC(C)(O)C(O)C1 (configuration not stated),activation,[1],-11.5%
same,Potency,[2],inactive
O=C(O[C@H]1[C@H](Oc2ccc(O)cc2CO)O[C@H](CO)[C@@H](O)[C@@H]1O)c1ccccc1,activation,[1],-10.7%
same,Potency,[2],inactive
C=C(C)Cn1c(SCC(=O)c2cccs2)nc2sc3c(c2c1=O)CCCC3,activation,[1],-5.73%
same,Potency,[2],inactive
NC(=O)[C@H](O[C@@H]1O[C@H](CO)[C@@H](O)[C@H](O)[C@H]1O)c1ccccc1,activation,[1],17.9%
same,Potency,[2],inactive
COc1cc(/C=N\NC(=O)c2ccc3c(c2)OCO3)ccc1OCc1ccccc1,activation,[1],2.39%
same,Potency,[2],inactive
C[C@@H]1O[C@@H](O[C@H]2[C@H](O[C@H]3CC[C@@]4(C)C(CC[C@]5(C)C4CC=C4[C@@H]6CC(C)(C)CC[C@]6(C(=O)O[C@@H]6OC[C@H](O)[C@H](O)[C@H]6O[C@@H]6O[C@@H](C)[C@H](O[C@@H]7O[C@H](CO)[C@@H](O)[C@H](O)[C@H]7O)[C@H](O)[C@H]6O)[C@H](O)C[C@]45C)C3(C)C)O[C@H](CO)[C@@H](O[C@@H]3OC[C@@H](O)[C@H](O)[C@H]3O)[C@@H]2O)[C@H](O)[C@H](O)[C@H]1O (some centres not stated),activation,[1],-2.29%
same,"activity change, negative = inhibition",[2],-18.4% [at 11.2 µM]
CC1(C)CC2C=C(C(=O)O)C3COC(=O)C(O)(CO)C23C1 (configuration not stated),activation,[1],-13%
same,Potency,[2],inactive
CC(C)(O)C1OC1C1=CC(=O)C2(C)OC2C1O (configuration not stated),activation,[1],1.79%
same,Potency,[2],inactive
CNCc1cc(-c2ccccc2F)n(S(=O)(=O)c2cccnc2)c1,activation,[1],12.5%
same,Potency,[2],inactive
CC(C)c1cc2c(c(O)c1O)[C@@]13CCCC(C)(C)C1[C@@H](O)[C@@H]2OC3=O (some centres not stated),activation,[1],-5.34%
same,Potency,[2],inactive
same,Potency,[3],13.9 µM (active)
same,Potency,[4],4.47 µM (active)
COc1cc(OC)c(NC(=O)c2ccc(Cc3cc4c(cc3C)C(C)(C)CCC4(C)C)o2)c(OC)c1,activation,[1],10.5%
same,Potency,[2],inactive
same,Potency,[3],4 µM (active)
same,Potency,[5],5.65 µM (active)
same,Potency,[6],5.04 µM (active)
CC[C@H](NC(=O)c1c(O)c(-c2ccccc2)nc2ccccc12)c1ccccc1,activation,[1],2.86%
same,Potency,[2],inactive
same,Potency,[3],3.57 µM (active)
same,Potency,[5],1.27 µM (active)
same,Potency,[6],3.18 µM (active)
C=C1CCC2(C(=O)OC3OC(CO)C(O)C(O)C3O)CCC3(C)C(=CCC4C5(C)CCC(OC6OC(CO)C(OC7OC(C)C(O)C(O)C7O)C(OC7OCC(O)C(O)C7O)C6O)C(C)(C)C5CCC43C)C2C1 (configuration not stated),activation,[1],14.3%
same,Potency,[2],inactive
COc1cc(/C=C/C(=O)O[C@H]2[C@H](O)[C@@H](CO)O[C@@]2(CO)O[C@H]2O[C@H](COC(=O)c3ccc(O)cc3)[C@@H](O)[C@H](O)[C@H]2O)cc(OC)c1OC,activation,[1],-19.8%
same,Potency,[2],inactive
CC(C)(Oc1ccc(-c2nc3cc(Cl)ccc3s2)cc1)C(=O)O,activation,[1],-19.6%
same,Potency,[2],inactive
same,Potency,[3],12.6 µM (active)
same,Potency,[7],31.6 µM (active)
same,Potency,[4],11.2 µM (active)
CC(/C=C/C1(O)C2(C)COC1(C)CC(=O)C2)O[C@@H]1O[C@H](CO)[C@@H](O)[C@H](O)[C@H]1O (some centres not stated),activation,[1],2.68%
same,Potency,[2],inactive
COc1cc(C2Oc3c(OC)cc(/C=C/C(=O)OC4CC(O)(C(=O)O)CC(O)C4O)cc3C2CO)ccc1O (configuration not stated),activation,[1],-32.8%
same,Potency,[2],inactive
COc1cc(C(=O)OC[C@H]2O[C@@H](OC(C)(C)C(=O)O)[C@H](O)[C@@H](O)[C@@H]2O)cc(OC)c1O,activation,[1],-29.5%
same,Potency,[2],inactive
C[C@]1(C2CCCC2)Cc2cc(OCC(=O)O)c(Cl)c(Cl)c2C1=O,activation,[1],-3.67%
same,Potency,[2],inactive
COc1cc2c(cc1O)C1(Cc3ccc4c(c3C1=O)OCO4)N(C)CC2 (configuration not stated),activation,[1],-7.63%
same,Potency,[2],inactive
COc1ccc(-c2ccc3c(N4CCOCC4C)nc(N4CCOCC4C)nc3n2)cc1CO (configuration not stated),activation,[1],7.14%
same,Potency,[2],inactive
COc1cc2c(cc1O)C1(Cc3ccc4c(c3C1O)OCO4)[N+](C)([O-])CC2 (configuration not stated),activation,[1],-8.04%
same,Potency,[2],inactive
CC(=O)c1c(O)cc2cccc3c2c1CC(C)(O)O3 (configuration not stated),activation,[1],6.11%
same,Potency,[2],inactive
same,Potency,[3],12.7 µM (active)
same,Potency,[4],inactive
CO/N=C(/C(=O)N[C@@H]1C(=O)N2C(C(=O)O)=C(CSC(=O)c3ccco3)CS[C@H]12)c1csc(N)n1,activation,[1],-18.6% and -3.67%
same,Potency,[2],17.8 µM (active)
same,Potency,[3],7.12 µM (active)
same,Potency,[5],28.3 µM (active)
same,Potency,[4],inactive
same,Potency,[6],5.65 µM (active)
CC1CCC2(O1)C(C)(C)CC(O[C@@H]1O[C@H](CO[C@@H]3OC[C@](O)(CO)[C@H]3O)[C@@H](O)[C@H](O)[C@H]1O)CC2(C)O (some centres not stated),activation,[1],1.79%
same,Potency,[2],inactive
COc1ncc(Nc2ncc([C@@H](C)N3CCN(S(C)(=O)=O)CC3)cc2-c2nc(C)nc(N)n2)cc1F,activation,[1],21%
same,Potency,[2],inactive
same,Potency,[3],10 µM (active)
same,Potency,[7],inactive
same,Potency,[4],inactive
CN(CCCNC(=O)c1ccc2nc3c(c(Cl)c2c1)CCCC3)Cc1ccccc1,activation,[1],20.5%
same,Potency,[2],inactive
same,Potency,[3],8.96 µM (active)
same,Potency,[7],inactive
same,Potency,[5],7.12 µM (active)
same,Potency,[4],inactive
same,Potency,[6],8.96 µM (active)
O=C(/C=C/c1ccc(O)c(O)c1)OC[C@H]1O[C@@H](OC2CCCCC2O)[C@H](O)[C@@H](O)[C@@H]1O (some centres not stated),activation,[1],-3.05%
same,Potency,[2],inactive
COc1cc(C(=O)OC[C@H]2O[C@@H](Oc3ccccc3/C=C/C(=O)O)[C@H](O)[C@@H](O)[C@@H]2O)cc(OC)c1OC,activation,[1],1.53%
same,Potency,[2],inactive
same,Potency,[3],9.79 µM (active)
O=C(OC[C@H]1O[C@@H](Oc2ccccc2COC(=O)C2(O)C=CCCC2O)[C@H](O)[C@@H](O)[C@@H]1O)c1ccccc1 (some centres not stated),activation,[1],-15.3%
same,Potency,[2],inactive
COc1cc(C2OCC3C(c4ccc(OC5OC(CO)C(O)C(O)C5O)c(OC)c4)OCC23)ccc1O (configuration not stated),activation,[1],-24.4%
same,Potency,[2],inactive
Cc1ccc(C(=O)Nc2noc3ccccc23)cc1,activation,[1],-1%
same,Potency,[2],inactive
same,Potency,[3],1.27 µM (active)
same,Potency,[5],inactive
same,Potency,[4],5.01 µM (active)
same,Potency,[6],inactive
N#CC(CCCN1CCN(/N=C/c2cccnc2)CC1)(c1ccccc1)c1ccccc1,activation,[1],-7.16%
same,Potency,[2],inactive
CC(=O)OC/C(=C/C(=O)O)CC[C@@H]1C(CO)=CC[C@@H]2C(C)(C)CCC[C@@]12C,activation,[1],2.29%
same,Potency,[2],inactive
CN(C)CCCCCCNC(=O)c1cccc(-c2cc(O)c3ncccc3c2)c1,activation,[1],0.333%
same,Potency,[2],inactive
same,Potency,[3],8.96 µM (active)
same,Potency,[5],inactive
COc1cc(/C=C/C=O)cc(OC)c1O[C@@H]1O[C@H](CO)[C@@H](O)[C@H](O)[C@H]1O,activation,[1],-14.3%
same,Potency,[2],inactive
C=CC1C(OC2OC(CO)C(O)C(O)C2O)OC=C(C(=O)OC)C1CC1CC(=O)CC(CCc2ccc(O)cc2)O1 (configuration not stated),activation,[1],19.6%
same,Potency,[2],inactive
C/C(=C\CC/C(C)=C/CC[C@]1(C)CCc2cc(O)cc(C)c2O1)CC/C=C(\C)C(=O)O,activation,[1],-5.36%
same,Potency,[2],inactive
same,Potency,[3],inactive
same,Potency,[5],inactive
same,Potency,[4],inactive
